# Measured values as given in PubChem BioAssay (NCATS).
# Records with an inconclusive call do not appear. Where a call stands in place of a potency, no number is given. A number with no mark means an inactive call. Calls of active or inactive are those of the source. Calls follow the shape of the dose curve; as a rule, active = well fitted curve in the direction sought with a large enough effect; inconclusive = small, poorly fitted or top-dose-only effect, or another doubt; inactive = no such curve, though single readings can be large; an effect the other way counts as inactive or inconclusive.
# How the values were obtained:
# [1] = test system: MCC-13; assay: qHTS assay to identify novel small-molecules to repurpose for Merkel cell carcinoma treatment (AID 1296009); details: MCC and control cell lines, CellTiter-Glo viability, 72 h; series mostly up to 46 µM; also: nearly all actives have a fitted effect of over 60% in size
# Procedure, shortened: (§1)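 Dose-response viability screen; 72 hr exposure at 37 degree celsius; CellTiter-Glo added, 10 min room temperature, luminescence read; RLUs scaled between no-cell and DMSO wells.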
# [2] = test system: MCC-26; assay: as above; details: MCC and control cell lines, CellTiter-Glo viability, 72 h; series mostly up to 46 µM
# Procedure, shortened: as §1
# [3] = test system: MKL-1; assay: as above; details: MCC and control cell lines, CellTiter-Glo viability, 72 h; series mostly up to 46 µM
# Procedure, shortened: as §1
# [4] = test system: MKL-2; assay: as above; details: MCC and control cell lines, CellTiter-Glo viability, 72 h; series mostly up to 46 µM
# Procedure, shortened: as §1
# [5] = test system: WaGa; assay: as above; details: MCC and control cell lines, CellTiter-Glo viability, 72 h; series mostly up to 46 µM
# Procedure, shortened: as §1
# [6] = test system: C33A; assay: Primary qHTS to identify gynecologic anti-cancer compounds using libraries of approved drugs and bioactive compounds (AID 1345084); details: Gynecologic cancer cell panel viability, ATPlite luminescence, 48 h; series mostly up to 57.5 µM; also: nearly all actives have a fitted effect of over 55% in size
# Procedure, shortened: (§2)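 Cells, 1,000 per well, plated 16 h, then exposed 48 h at 37 C to compounds. Viability by ATPlite luminescence after 15 min at room temperature.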
# [7] = test system: CAOV3; assay: as above; details: Gynecologic cancer cell panel viability, ATPlite luminescence, 48 h; series mostly up to 57.5 µM
# Procedure, shortened: as §2
# [8] = test system: CASKI; assay: as above; details: Gynecologic cancer cell panel viability, ATPlite luminescence, 48 h; series mostly up to 57.5 µM
# Procedure, shortened: as §2
# [9] = test system: UISO; assay: qHTS assay to identify novel small-molecules to repurpose for Merkel cell carcinoma treatment (AID 1296009); details: MCC and control cell lines, CellTiter-Glo viability, 72 h; series mostly up to 46 µM; also: nearly all actives have a fitted effect of over 60% in size
# Procedure, shortened: as §1
# [10] = test system: NIH3T3; assay: as above; details: MCC and control cell lines, CellTiter-Glo viability, 72 h; at 44.8 µM (top of the series)
# Procedure, shortened: as §1
# Potency is read from the fitted curve at half-maximal effect.
smiles,measurement,setting,value
CCc1oc2ccccc2c1C(=O)c1cc(I)c(O)c(I)c1,Potency,[1],inactive
same,Potency,[2],inactive
same,Potency,[3],inactive
same,Potency,[4],inactive
same,Potency,[5],inactive
same,Potency,[6],inactive
same,Potency,[7],inactive
same,Potency,[8],inactive
O=C(CCN1CCN2CCCC2C1)N1c2ccccc2Sc2ccc(Cl)cc21 (stereo unspecified),Potency,[1],inactive
same,Potency,[2],inactive
same,Potency,[3],inactive
same,Potency,[9],inactive
same,Potency,[5],inactive
same,Potency,[6],inactive
same,Potency,[8],inactive
N/C(=N\N=C\c1ccc(Cl)cc1)N/N=C/c1ccc(Cl)cc1,Potency,[1],inactive
same,Potency,[2],inactive
same,Potency,[3],inactive
same,Potency,[9],inactive
same,Potency,[5],inactive
same,Potency,[6],inactive
same,Potency,[7],inactive
same,Potency,[8],inactive
COc1cc(O)c(C(=O)c2ccccc2)cc1S(=O)(=O)O,Potency,[1],inactive
same,Potency,[2],inactive
same,Potency,[3],inactive
same,Potency,[4],inactive
same,Potency,[9],inactive
same,Potency,[6],inactive
same,Potency,[7],inactive
same,Potency,[8],inactive
C#C[C@]1(O)CC[C@H]2[C@@H]3[C@H](C)CC4=C(CCC(=O)C4)[C@H]3CC[C@@]21C,Potency,[1],inactive
same,Potency,[2],inactive
same,Potency,[3],inactive
same,Potency,[9],inactive
same,Potency,[5],18.8 µM (active)
same,Potency,[6],inactive
same,Potency,[7],inactive
same,Potency,[8],inactive
CCCCNc1ccc(C(=O)OCCOCCOCCOCCOCCOCCOCCOCCOCCOC)cc1,Potency,[1],inactive
same,Potency,[2],inactive
same,Potency,[3],inactive
same,Potency,[4],inactive
same,Potency,[6],inactive
same,Potency,[7],inactive
same,Potency,[8],inactive
CCCCC(CC)CN1CN(CC(CC)CCCC)CC(C)(N)C1 (stereo unspecified),Potency,[1],inactive
same,Potency,[2],inactive
same,Potency,[3],inactive
same,Potency,[5],inactive
same,Potency,[6],inactive
same,Potency,[7],inactive
same,Potency,[8],inactive
O=C(c1ccc(F)cc1)C1CCN(CCn2c(=S)[nH]c3ccccc3c2=O)CC1,Potency,[1],inactive
same,Potency,[2],inactive
same,Potency,[3],inactive
same,Potency,[4],inactive
same,Potency,[6],inactive
same,Potency,[7],inactive
same,Potency,[8],inactive
C[C@]12CCC(=O)C=C1C=C[C@@H]1[C@@H]2CC[C@@]2(C)[C@H]1CC[C@@]21CCC(=O)O1,Potency,[1],inactive
same,Potency,[2],inactive
same,Potency,[3],inactive
same,Potency,[4],inactive
same,Potency,[6],inactive
same,Potency,[7],inactive
O=[N+]([O-])c1ccc(/C=N\O)o1,Potency,[1],inactive
same,Potency,[2],inactive
same,Potency,[3],18.8 µM (active)
same,Potency,[5],23.7 µM (active)
same,Potency,[6],inactive
same,Potency,[7],inactive
same,Potency,[8],inactive
C#C[C@]1(O)CC[C@H]2[C@@H]3CCc4cc(OC)ccc4[C@H]3CC[C@@]21C,Potency,[1],inactive
same,Potency,[2],inactive
same,Potency,[3],inactive
same,Potency,[9],inactive
same,Potency,[5],inactive
same,Potency,[6],inactive
same,Potency,[7],inactive
same,Potency,[8],inactive
CCN(CC)CCOc1ccccc1C(=O)CCc1ccccc1,Potency,[1],inactive
same,Potency,[2],inactive
same,Potency,[3],inactive
same,Potency,[4],inactive
same,Potency,[9],inactive
same,Potency,[6],inactive
same,Potency,[8],inactive
CC(O)Cn1cnc2c1c(=O)n(C)c(=O)n2C (stereo unspecified),Potency,[1],inactive
same,Potency,[3],inactive
same,Potency,[4],inactive
same,Potency,[9],inactive
same,Potency,[5],inactive
same,Potency,[6],inactive
same,Potency,[7],inactive
same,Potency,[8],inactive
C/C=C/C=N/NC(=O)c1ccncc1,Potency,[1],inactive
same,Potency,[2],inactive
same,Potency,[6],inactive
same,Potency,[7],inactive
same,Potency,[8],inactive
CCCCCCCCCCCCOCCOCCOCCOCCOCCOCCOCCOCCOCCO,Potency,[1],inactive
same,Potency,[2],inactive
same,Potency,[5],21.1 µM (active)
same,Potency,[7],inactive
CCOC(=O)c1c(N)sc2c1CCN(Cc1ccccc1)C2,Potency,[1],inactive
same,Potency,[2],inactive
same,Potency,[4],3.76 µM (active)
same,Potency,[5],21.1 µM (active)
CCN1CCCC(OC(=O)C(c2ccccc2)c2ccccc2)C1 (stereo unspecified),Potency,[1],inactive
same,Potency,[3],inactive
same,Potency,[4],inactive
same,Potency,[9],inactive
same,Potency,[5],inactive
same,Potency,[6],inactive
same,Potency,[7],inactive
same,Potency,[8],inactive
Cc1cc(C)cc(OCC2CNC(=O)O2)c1 (stereo unspecified),Potency,[1],inactive
same,Potency,[3],inactive
same,Potency,[4],inactive
same,Potency,[9],inactive
same,Potency,[5],inactive
same,Potency,[6],inactive
same,Potency,[7],inactive
same,Potency,[8],inactive
CN(C)CCOC(=O)C(c1ccccc1)C1(O)CCCC1 (stereo unspecified),Potency,[1],inactive
same,Potency,[2],inactive
same,Potency,[4],inactive
same,Potency,[9],inactive
same,Potency,[6],inactive
same,Potency,[7],inactive
same,Potency,[8],inactive
CN1CCN(CCC(=O)N2c3ccccc3Sc3ccc(C(F)(F)F)cc32)CC1,Potency,[1],inactive
same,Potency,[2],inactive
same,Potency,[7],22.4 µM (active)
CNCCCCOc1ccccc1Cc1ccccc1,Potency,[1],inactive
same,Potency,[2],inactive
same,Potency,[4],18.8 µM (active)
same,Potency,[5],18.8 µM (active)
same,Potency,[6],25.1 µM (active)
COc1ccc(CN(CCN(C)C)c2ncccn2)cc1,Potency,[1],inactive
same,Potency,[3],inactive
same,Potency,[4],inactive
same,Potency,[9],inactive
same,Potency,[5],inactive
same,Potency,[6],inactive
same,Potency,[7],inactive
same,Potency,[8],inactive
C[C@H]1[C@H]2CC[C@H]3[C@@H]4CC=C5C[C@@H](N(C)C)CC[C@]5(C)[C@H]4CC[C@]23CN1C,Potency,[1],inactive
same,Potency,[2],inactive
same,Potency,[4],inactive
same,Potency,[9],inactive
same,Potency,[5],inactive
same,Potency,[6],inactive
same,Potency,[7],inactive
same,Potency,[8],inactive
CC(CNC1CCCCC1)OC(=O)c1ccccc1 (stereo unspecified),Potency,[1],inactive
same,Potency,[3],inactive
same,Potency,[4],inactive
same,Potency,[9],inactive
same,Potency,[5],inactive
same,Potency,[6],inactive
same,Potency,[7],inactive
same,Potency,[8],inactive
O=C1OC(CN2CCOCC2)CN1/N=C/c1ccc([N+](=O)[O-])o1 (stereo unspecified),Potency,[1],inactive
same,Potency,[2],inactive
same,Potency,[9],inactive
same,Potency,[5],inactive
same,Potency,[6],inactive
same,Potency,[7],inactive
same,Potency,[8],inactive
CC(=O)Oc1ccc(C)cc1,Potency,[1],inactive
same,Potency,[3],inactive
same,Potency,[4],inactive
same,Potency,[9],inactive
same,Potency,[5],inactive
same,Potency,[6],inactive
same,Potency,[7],inactive
same,Potency,[8],inactive
CCN[C@@H]1C[C@H](N)[C@@H](OC2OC(CN)=CCC2N)[C@H](O)[C@H]1O[C@H]1OC[C@](C)(O)[C@H](NC)[C@H]1O (stereo partly specified),"activity change, negative = cytotoxicity",[1],16.3% [at 0.597 µM]
same,"activity change, negative = cytotoxicity",[3],9.5% [at 0.597 µM]
same,"activity change, negative = cytotoxicity",[4],2.5% [at 0.597 µM]
same,"activity change, negative = cytotoxicity",[9],19.1% [at 0.597 µM]
same,"activity change, negative = cytotoxicity",[5],13.3% [at 0.597 µM]
same,"activity change, negative = cytotoxicity",[6],4.69% [at 0.462 µM]
same,"activity change, negative = cytotoxicity",[7],0% [at 0.462 µM]
same,"activity change, negative = cytotoxicity",[8],-0.808% [at 0.462 µM]
Oc1ccccc1C=NCc1ccccc1,Potency,[1],inactive
same,Potency,[3],inactive
same,Potency,[4],inactive
same,outcome,[10],inactive
same,Potency,[9],inactive
same,Potency,[5],inactive
same,Potency,[6],inactive
same,Potency,[7],inactive
same,Potency,[8],inactive
CC(C)=CCOc1ccc(/C=C/C(=O)c2ccc(OCC=C(C)C)cc2OCC(=O)O)cc1,Potency,[1],inactive
same,Potency,[3],inactive
same,Potency,[4],inactive
same,outcome,[10],inactive
same,Potency,[5],inactive
same,Potency,[6],inactive
same,Potency,[7],inactive
same,Potency,[8],inactive
CCCCOC(=O)CC(CC(=O)OCCCC)(OC(C)=O)C(=O)OCCCC,Potency,[1],inactive
same,Potency,[3],inactive
same,Potency,[4],inactive
same,Potency,[9],inactive
same,Potency,[5],inactive
same,Potency,[6],inactive
same,Potency,[7],inactive
same,Potency,[8],inactive
Cc1cccc(C)c1NC(=O)c1ccccc1C(=O)O,Potency,[1],inactive
same,Potency,[3],inactive
same,Potency,[4],inactive
same,Potency,[9],inactive
same,Potency,[5],inactive
same,Potency,[6],inactive
same,Potency,[7],inactive
same,Potency,[8],inactive
COc1cc([C@H]2Oc3cc([C@H]4Oc5cc(O)cc(O)c5C(=O)[C@@H]4O)ccc3O[C@@H]2CO)ccc1O,Potency,[1],inactive
same,Potency,[3],inactive
same,Potency,[4],inactive
same,Potency,[9],inactive
same,Potency,[5],inactive
same,Potency,[6],inactive
same,Potency,[7],inactive
same,Potency,[8],inactive
C#C[C@]1(OC(C)=O)CC[C@H]2[C@@H]3CCC4=C/C(=N/O)CC[C@@H]4[C@H]3CC[C@@]21CC,Potency,[1],inactive
same,Potency,[2],inactive
same,Potency,[9],29.9 µM (active)
same,Potency,[6],inactive
same,Potency,[8],inactive
COc1ccc(/C=N/NC(=O)c2ccncc2)cc1OC,Potency,[1],inactive
same,Potency,[3],inactive
same,Potency,[4],inactive
same,Potency,[9],inactive
same,Potency,[5],inactive
same,Potency,[6],inactive
same,Potency,[7],inactive
same,Potency,[8],inactive
